Screening data as filed in PubChem BioAssay.
Pf growth 96h: Primary qHTS for delayed death inhibitors of the malarial parasite plastid, 96 hour incubation | P. falciparum luciferase reporter growth, 96 h | 320,000 tested, 6.9% active | Potency, µM (top dose mostly 28.7 µM), inactives show at the highest dose activity change, negative = inhibition, hits mostly inhibitors | AID 504834, 2011; further: potency means the concentration at half of the fitted maximal effect; on the % scale 0 is the no-effect control and ±100 the full control effect
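Two-generation exposure (96 h) targets delayed-death phenotype. Reporter parasites carrying integrated firefly luciferase, in red cells at 2% hematocrit and 0.05% parasitemia final, kept at 37 C, 5% CO2; luminescence loss indicates inhibition.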
Shiga inhibitor: A qHTS for Small Molecule Inhibitors of Shiga Toxin; Vero cells, Shiga toxin protein synthesis inhibition reporter; inhibition, % at 38.7 µM; 290,000 tested, 9.2% active; in the data active means inhibition mostly above about 28%, no sharp cut-off; inactive means mostly below about 43%; further: 0% is about no effect
Sm TGR block: qHTS Assay for the Inhibitors of Schistosoma Mansoni Peroxiredoxins; Schistosoma mansoni thioredoxin glutathione reductase (TGR), Q962Y6; purified TGR, DTNB reduction, TNB absorbance 405 nm; Potency, µM (doses to about 114 µM), without a hit: at the top dose activity change, negative = inhibition, most hits filed as inhibitors; 360,000 tested, 3% active; AID 485364, 2010; further: potency means the concentration at half of the fitted maximal effect; on the % scale 0 is the no-effect control and ±100 the full control effect; nearly all actives have a fitted effect of over 60% in size
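TGR 20 nM + NADPH 100 uM (dispensed conc.), cpd preinc 15 min RT; start with NADPH (500 uM addition) then DTNB (15 mM addition). Kinetic TNB absorbance, 405 nm filter. Four-parameter Hill fit across titration.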
Cycloheximide cs: Cycloheximide Counterscreen for Small Molecule Inhibitors of Shiga Toxin | 300,000 tested, 12% active | cell reporter, cycloheximide protein synthesis inhibition counterscreen | max response, %; in the data active means max response mostly above about 13%, no sharp cut-off; inactive means mostly below about 14%; further: read at 38.3 µM for the half of the compounds with a filed dose; 0% is about no effect
NS1 function inh: qHTS Assay for Inhibitors of Influenza NS1 Protein Function | Potency, µM (doses to about 46.1 µM), inactives show top-dose activity, positive = more growth | 270,000 tested, 0.4% active | AID 2326, 2010; calls by dose curve; further: potency means the concentration at half of the fitted maximal effect; actives are rising curves; nearly all actives have a fitted effect of over 50% in size
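Compounds were scored for reversing the slow growth caused by influenza A NS1 in S. cerevisiae, measured by optical density at 600 nm. Assay medium contained 2% galactose at pH 6.0; NS1-free yeast of the same strain were the positive control.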
Pf growth 48h: Primary qHTS for delayed death inhibitors of the malarial parasite plastid, 48 hour incubation; Potency, µM (top dose mostly 28.7 µM), for the others: top-dose activity change, negative = inhibition, usual class: inhibitors; 310,000 tested, 5.9% active; P. falciparum luciferase growth in erythrocytes, 48 h; AID 504832, 2011; further: potency means the concentration at half of the fitted maximal effect; on the % scale 0 is the no-effect control and ±100 the full control effect
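In quantitative HTS format, infected erythrocytes bearing luciferase-reporter parasites were treated for a single generation at 37 C. Luminescence after adding detection reagent served as the growth measure.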
* = called active by the depositor; ! = a repeat was not active. In the library only some 21% were active in any assay of this set; here they are far more common. Unless noted, the call rests on the fitted dose curve; in most records, active means well fitted curve in the direction sought with a large enough effect; inconclusive means small, poorly fitted or top-dose-only effect, or another doubt; inactive means no such curve, though single readings can be large; an effect the other way counts as inactive or inconclusive.

How did CC1Cc2ccccc2N1C(=O)CSc1nc2ccccc2s1 (centres undefined) do in these assays?
Pf growth 96h: inconclusive; Shiga inhibitor: 40.8*; Sm TGR block: 4.3%; Cycloheximide cs: 24.5*; NS1 function inh: -1.3%; Pf growth 48h: -25.6%

Results for O=S(=O)(c1ccccc1)C1(C2CC(c3ccccc3)=NO2)CC(O)C1 (centres undefined) ?
Pf growth 96h: inconclusive; Shiga inhibitor: 14.9; Sm TGR block: -13.1%; Cycloheximide cs: 11.5*; NS1 function inh: 2.5%; Pf growth 48h: 35.5%

What do the screens show for `COc1ccccc1NC(=O)C(CC=C(Cl)Cl)C(C)=O` (centres undefined)?
Pf growth 96h: inconclusive; Shiga inhibitor: -2.7; Sm TGR block: 35.5µM*; Cycloheximide cs: 5.9; NS1 function inh: -12.2%; Pf growth 48h: -61.8%

How did Cc1ccccc1-n1ncc(C(C)NC(=O)c2ccccc2)c1C (centres undefined) do in these assays?
Pf growth 96h: 12.1%; Shiga inhibitor: 44.2; Cycloheximide cs: 35.5*; NS1 function inh: 1.6%; Pf growth 48h: 14.6%

What do the screens show for `Cc1ccccc1NC(=O)c1cnc2ccccn2c1=O`?
Pf growth 96h: 6.57µM*; Shiga inhibitor: 86.1*; Sm TGR block: 13.2%; Cycloheximide cs: 78.9*; NS1 function inh: -54.2%; Pf growth 48h: 44.4%

What do the screens show for `Cc1c(C(=O)NCCN2CCOCC2)oc2ccc(Br)cc12`?
Pf growth 96h: 43.2%; Sm TGR block: -4.7%; Pf growth 48h: 2.5%

Results for COc1ccc(N(CC(=O)NC2CC3CCC2C3)S(=O)(=O)c2ccc(C)cc2)cc1 (centres undefined) ?
Pf growth 96h: 13.1µM*; Shiga inhibitor: -6.6; Sm TGR block: -4.8%; Cycloheximide cs: 1.9; NS1 function inh: -21.7%; Pf growth 48h: -17.8%

How did O=C(CC(=O)N/N=C/c1c(Cl)cccc1Cl)NCc1cccnc1 do in these assays?
Pf growth 96h: inconclusive; Shiga inhibitor: -34.2; Sm TGR block: 2.5%; Cycloheximide cs: 1.1; NS1 function inh: 1.8%; Pf growth 48h: 10.3%

Results for COc1ccc(CCNC(=O)C(=O)NCCC2CCCCN2S(=O)(=O)c2cccs2)cc1 (centres undefined) ?
Pf growth 96h: 7.38µM*; Sm TGR block: -1.5%; Pf growth 48h: inconclusive

How did CN1CCN(CC(=O)Nc2nnc(-c3cccs3)s2)CC1 do in these assays?
Pf growth 96h: -18.0%; Shiga inhibitor: 10.3; Sm TGR block: -5.3%; Cycloheximide cs: -1.0; NS1 function inh: 3.7%; Pf growth 48h: 16.6%

Results for O=C(CN1c2ccccc2S(=O)(=O)c2ccccc21)NCc1ccc(F)cc1 ?
Pf growth 96h: inconclusive; Shiga inhibitor: -2.7; Sm TGR block: -2.4%; Cycloheximide cs: -4.8; NS1 function inh: 17.5%; Pf growth 48h: -23.5%

Results for CCOC(=O)C1CCCN(C(=O)c2cc3cc4ccc(OC)cc4nc3o2)C1 (centres undefined) ?
Pf growth 96h: 48.3%; Shiga inhibitor: 33.9; Sm TGR block: -10.1%; Cycloheximide cs: 0.4; NS1 function inh: -15.0%; Pf growth 48h: -18.9%

Results for O=C(Nc1ccccc1N1CCOCC1)c1ccc2c(c1)OCCO2 ?
Pf growth 96h: -9.8%; Shiga inhibitor: 5.5; Sm TGR block: -2.6%; Cycloheximide cs: 6.9; NS1 function inh: 9.2%; Pf growth 48h: inconclusive

How did COc1ccc(-c2cc(C(=O)N3CCN(c4ccccc4O)CC3)c3ccccc3n2)cc1OC do in these assays?
Pf growth 96h: 2.62µM*; Shiga inhibitor: 20.1; Sm TGR block: -9.3%; Cycloheximide cs: 6.9; NS1 function inh: -31.7%; Pf growth 48h: 2.08µM*

Results for CC(C)(C)c1cc(CP(=O)(c2ccccc2)c2ccccc2)cc(C(C)(C)C)c1O ?
Pf growth 96h: inconclusive; Sm TGR block: inconclusive; Cycloheximide cs: 12.7*; NS1 function inh: -25.9%; Pf growth 48h: inconclusive

Results for CCOc1cc(-c2nc(-c3ccc(Br)cc3)no2)cc(OCC)c1OCC ?
Sm TGR block: 12.7%

How did O=C(c1cc(Sc2ccc(Cl)cc2)nc2ccccc12)N1CCN(c2ccccn2)CC1 do in these assays?
Pf growth 96h: 56.6%; Shiga inhibitor: 13.8; Sm TGR block: -3.9%; Cycloheximide cs: -4.1; Pf growth 48h: 11.7µM*

How did COc1ccc(-c2n[nH]c(C)c2-c2cc(OC)ccc2O)cc1 do in these assays?
Shiga inhibitor: -25.6; Sm TGR block: -29.5%; Cycloheximide cs: 8.1; NS1 function inh: 3.7%; Pf growth 48h: 20.3%

Results for Cc1cccc(C(=O)Nc2ccc(S(=O)(=O)N3CCOCC3)cc2C)c1 ?
Pf growth 96h: inconclusive; Sm TGR block: 4.5%; Cycloheximide cs: -0.3; NS1 function inh: -3.8%; Pf growth 48h: -8.4%

Results for COc1ccc(OC)c(-c2cc(C(=O)NCc3ccc(Cl)cc3)no2)c1 ?
Pf growth 96h: 57.8%; Shiga inhibitor: -6.4; Sm TGR block: 10.4%; Cycloheximide cs: -3.4; Pf growth 48h: -17.3%

Results for O=C(NCCCN1CCCC1=O)c1ccc2c(c1)NC(=O)C(N1CCOCC1)S2 (centres undefined) ?
Pf growth 96h: 0.928µM*; Shiga inhibitor: -8.8; Sm TGR block: 0.1%; Cycloheximide cs: -2.6; NS1 function inh: 2.1%; Pf growth 48h: -3.6%

How did CC(C)C(c1nnnn1Cc1cccs1)N1CCN(C(=O)c2ccco2)CC1 (centres undefined) do in these assays?
Pf growth 96h: 54.8%; Shiga inhibitor: -11.7; Sm TGR block: -8.1%; Cycloheximide cs: 1.5; NS1 function inh: 3.9%; Pf growth 48h: inconclusive

What do the screens show for `COc1ccc(Cc2nnc(NC(=O)C(C)C)s2)cc1`?
Pf growth 96h: 2.0%; Shiga inhibitor: -2.4; Sm TGR block: 7.6%; Cycloheximide cs: -0.5; NS1 function inh: -5.9%; Pf growth 48h: -7.3%

Results for CC(=O)NNc1nc2ccccc2s1 ?
Pf growth 96h: inconclusive; Shiga inhibitor: 9.7; Sm TGR block: -23.0%; Cycloheximide cs: 1.4; NS1 function inh: 6.5%; Pf growth 48h: 31.4%

How did COc1ccc(CCNC(=O)CCCCCN2C(=O)[C@@H]3Cc4ccccc4CN3C2=O)cc1OC do in these assays?
Pf growth 96h: inconclusive; Shiga inhibitor: -6.3; Sm TGR block: 2.1%; Cycloheximide cs: 12.8; NS1 function inh: -4.9%; Pf growth 48h: inconclusive

How did COc1ccc(/C=C2/CC/C(=C\c3ccc(OC)c(OC)c3OC)C2=O)c(OC)c1OC do in these assays?
Pf growth 96h: 29.0%; Shiga inhibitor: -4.1; Sm TGR block: 3.8%; Cycloheximide cs: -2.0; NS1 function inh: 0.3%; Pf growth 48h: inconclusive

Results for CCOc1ccc2nc(N3CCC(C(=O)N4CCC5(CC4)OCCO5)CC3)sc2c1 ?
Pf growth 96h: 46.9%; Shiga inhibitor: 119.2; Sm TGR block: -4.1%; Cycloheximide cs: 40.9*; NS1 function inh: -53.4%; Pf growth 48h: 22.7%
